The nature of experiment [1]: Nuclear factor erythroid 2-related factor 2/antioxidant responsive element (Nrf2/ARE) small molecule agonists: luciferase reporter gene qHTS assay in human keratinocytes (AID 1919969). Note: nearly all actives have a fitted effect of over 35% in size. Note: potency is the fitted concentration of half-maximal effect.
Experiment [2] deals with Gonadotropin-releasing hormone receptor (Homo sapiens) (UniProt P30968). Nature of the experiment: Human gonadotropin-releasing hormone receptor (GnRHR) small molecule agonists, calcium flux assay in GnRHR-HEK293 cells (AID 1920063). Note: nearly all actives have a fitted effect of over 35% in size. The method, boiled down:
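Intracellular calcium rise is the read-out: engineered human GnRHR HEK293 cells, dye-loaded, are exposed to DMSO-dissolved compounds and fluorescence at Ex/Em 480/540 is tracked for 3 min.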
For orientation: Calcium assays in cells follow changes in intracellular calcium, usually with a dye or a luminescent sensor.

For experiment [3], the target named is KiSS-1 receptor (Homo sapiens) (UniProt Q969F8). The experiment in a line: Human kisspeptin (KISS1R) small molecule agonists, calcium flux assay in KISS1R-HEK293 cells (AID 1920064; active = well fitted activation curve with a large enough effect in the repeat runs). Summed up:
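Concentration-response testing used 15 concentrations in triplicate on human KISS1R-expressing HEK293 cells. Calcium-dependent fluorescence (Ex/Em 480/540) was followed kinetically for 3 min after compound transfer.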

Experiment [4] is described as follows: G protein-coupled receptor (GPCR) small molecule agonists, calcium flux assay: HEK293 wild type cell line counter screen (AID 1920065). Summed up: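 Fluorescence intensity signals activation. After overnight (18 h) culture and a 1 h calcium dye load at 37 C, compounds are added by pin tool and the plate read at 480/540 nm for 3 min in 1 s steps.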
A short description of experiment [5]: p53 small molecule agonists, cell-based qHTS assay with human liver microsomes (AID 1963577). Summed up: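 Cells carrying a p53-responsive bla reporter were rested 5 h (37 C, 5% CO2) before compound transfer. Human liver microsomes plus NADPH, 0.5 mg/mL final apiece, supplied metabolism during the 16 h 37 C exposure.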
For orientation: Quantitative high-throughput screening tests each substance at several concentrations.

Experiment [6] is described as follows: p53 small molecule agonists, cell-based qHTS assay with rat liver microsomes (AID 1963578). The method, boiled down:
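Fluorescence from a beta-lactamase reporter under a p53 response element was measured after cells had been incubated 16 h at 37 C with test compound and rat liver microsomes plus NADPH (0.5 mg/mL final each).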

The nature of experiment [7]: p53 small molecule agonists, cell-based qHTS assay with human liver microsomes: qHTS cell viability counter screen (AID 1963579). Note: nearly all actives have a fitted effect of over 45% in size. Note: potency is the fitted concentration of half-maximal effect. Summed up: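 Seed p53RE-bla cells at 4,000 per well; incubate 5 h at 37 C; add compound, human liver microsomes and NADPH; incubate 16 h at 37 C; add CellTiter-Glo; after 30 min at room temperature, read luminescence.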
The nature of experiment [8]: p53 small molecule agonists, cell-based qHTS assay with rat liver microsomes: qHTS cell viability counter screen (AID 1963580). Note: nearly all actives have a fitted effect of over 45% in size. Summed up:
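Luminescent ATP readout (CellTiter-Glo, 30 min at room temperature) reports viability of p53RE-bla HCT-116 cells after 16 h at 37 C with test compounds under metabolic activation by rat liver microsomes and NADPH at 0.5 mg/mL final each.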

The nature of experiment [9]: p53 small molecule agonists, cell-based qHTS assay (AID 1963582; active = well fitted activation curve with a large enough effect in the signal ratio in the repeat runs, not every such curve was filed as active; the % refers to the signal ratio). Summed up: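 After plating, p53RE-bla cells sat 5 h in the incubator; compounds or DMSO vehicle were pinned in; a 16 h incubation at 37 C followed; FRET substrate was added and, 2 h later at RT, fluorescence was measured.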
In experiment [10] the target is 5-hydroxytryptamine receptor 2A (Homo sapiens) (UniProt P28223). The experiment in a line: 5-hydroxytryptamine receptor 2A (HTR2A) small molecule antagonists, cell-based qHTS assay (AID 1963586). Note: nearly all actives have a fitted effect of over 45% in size. Summed up:
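CHO cells stably expressing human HTR2A were plated for 18 h at 37 C, then loaded with calcium dye for 1 h. Compounds were preincubated 5 min at room temperature before DOI (4 nM solution) was added. Kinetic fluorescence was read for 3 min.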

Experiment [11] has the same target. The experiment in a line: 5-hydroxytryptamine receptor 2A (HTR2A) small molecule agonists, cell-based qHTS assay (AID 1963587). Note: nearly all actives have a fitted effect of over 30% in size. Note: potency is the fitted concentration of half-maximal effect. Summed up: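 HTR2A-CHO cells, plated 18 h at 37 C/5% CO2, dye-loaded 1 h at 37 C; compounds in DMSO added by pin tool (agonist mode). Intracellular calcium flux read as kinetic fluorescence on FDSS over 2 min at 1 s intervals.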
The target in experiment [12] is Muscarinic acetylcholine receptor M1 (Homo sapiens) (UniProt P11229). The experiment in a line: Cholinergic receptor muscarinic 1 (CHRM1) small molecule antagonists, cell-based qHTS assay (AID 1963588). Note: nearly all actives have a fitted effect of over 40% in size. The method, boiled down: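 Compounds were tested at 15 concentrations in three independent runs. Dye-loaded CHRM1-CHO cells were exposed 5 min at room temperature before stimulation by acetylcholine added at 50nM. Intracellular calcium was read kinetically on FDSS for 3 min.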

The target is the same in experiment [13]. The experiment in a line: Cholinergic receptor muscarinic 1 (CHRM1) small molecule agonists, cell-based qHTS assay (AID 1963589). Note: nearly all actives have a fitted effect of over 35% in size. Summed up: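 Fluorescent calcium dye reports M1 activation in stably transfected CHO cells. Compounds, 15 concentrations, added after 1 h dye loading at 37 C; kinetic reading at 1 sec intervals.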
The nature of experiment [14]: cAMP Responsive Elements (CRE) small molecule agonists, cell-based qHTS assay (AID 1963590). Summed up:
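Compound exposure lasted 3 h at 37 C/5% CO2 in CRE-bla HEK 293T cells grown in assay medium with 10% dialyzed FBS and 25 mM HEPES. Reporter signal came from LiveBLAzer B/G FRET substrate, 2 h, room temperature.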

The nature of experiment [15]: cAMP Responsive Elements (CRE) small molecule antagonists, cell-based qHTS assay (AID 1963591; active = well fitted inhibition curve with a large enough effect in the signal ratio in the repeat runs, not every such curve was filed as active; the % refers to the signal ratio). Summed up: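 Stimulation used NKH477 at a final 0.25 uM for 3 h in compound-treated CRE-bla HEK293T cells, seeded 18 h beforehand. Reporter activity was measured with LiveBLAzer B/G FRET substrate after 2 h at room temperature.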
Experiment [16] addresses Beta-2 adrenergic receptor (Homo sapiens) (UniProt P07550). The experiment in a line: Adrenergic beta2 receptor (ADRB2) small molecule antagonists, cell-based qHTS assay (AID 1963592). Note: series mostly up to about 92 µM; nearly all actives have a fitted effect of over 50% in size. Summed up:
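Assay format: CHO-ADRB2 cells, 18-20hr seeding at 37C/5% CO2, then compound plus 1nM isoproterenol agonist mix for 0.5hr RT. Homogeneous time-resolved fluorescence cAMP detection after 1hr, expressed as 665/615 nm ratio.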

Experiment [17] has the same target. The experiment in a line: Adrenergic beta2 receptor (ADRB2) small molecule agonists, cell-based qHTS assay (AID 1963593).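 Note: CHO cells stably overexpressing human ADRB2.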 Summed up: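 CHO cells stably over-expressing ADRB2 were plated overnight at 37C, then dosed with compounds plus a stimulation mix containing 100uM IBMX and 25uM Ro-20-1724 for 0.5hr at room temperature. cAMP was measured by HTRF competition, 1hr.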

For experiment [18], the target named is D(2) dopamine receptor (Homo sapiens) (UniProt P14416). Nature of the experiment: Dopamine D2 receptor (DRD2) small molecule agonists, cell-based qHTS assay (AID 1963594). Note: nearly all actives have a fitted effect of over 35% in size. The method, boiled down: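 HEK293 cells stably expressing DRD2 were cultured 24 h at 37 C, then given Ro20-1724 (0.1 mM final) and compounds for 10 min at room temperature. NKH477 (200nM) was then added for 30 min. cAMP was read by HTRF.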

For experiment [19] the target is unchanged. Nature of the experiment: Dopamine D2 receptor (DRD2) small molecule antagonists, cell-based qHTS assay (AID 1963595; active = well fitted inhibition curve with a large enough effect in the signal ratio in the repeat runs, with a control signal flat; the % refers to the signal ratio). The method, boiled down:
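Antagonism was scored as restored cAMP in HEK293-DRD2 cells. These cells were stimulated with 200 nM NKH477 and 12 nM quinpirole for 30 min at room temperature, in the presence of 0.1 mM Ro20-1724.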

A short description of experiment [20]: p53 small molecule agonists, cell-based qHTS assay: qHTS cell viability counter screen (AID 1963581). Note: nearly all actives have a fitted effect of over 45% in size. Summed up: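 Luminescence from CellTiter-Glo, reflecting ATP content, serves as the cytotoxicity measure; it is taken after the 2 h reporter substrate step in HCT-116 p53RE-bla cells dosed for 16 h at 37 C.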

This passage reports Potency and outcome results from PubChem BioAssay (Tox21).

Values without a mark were called inactive. Inconclusive results are not listed. Active and inactive are the calls of the source. Unless noted, calls come from the whole dose curve.

D(2) dopamine receptor (Homo sapiens), sequence (P14416 whole entry, looked up): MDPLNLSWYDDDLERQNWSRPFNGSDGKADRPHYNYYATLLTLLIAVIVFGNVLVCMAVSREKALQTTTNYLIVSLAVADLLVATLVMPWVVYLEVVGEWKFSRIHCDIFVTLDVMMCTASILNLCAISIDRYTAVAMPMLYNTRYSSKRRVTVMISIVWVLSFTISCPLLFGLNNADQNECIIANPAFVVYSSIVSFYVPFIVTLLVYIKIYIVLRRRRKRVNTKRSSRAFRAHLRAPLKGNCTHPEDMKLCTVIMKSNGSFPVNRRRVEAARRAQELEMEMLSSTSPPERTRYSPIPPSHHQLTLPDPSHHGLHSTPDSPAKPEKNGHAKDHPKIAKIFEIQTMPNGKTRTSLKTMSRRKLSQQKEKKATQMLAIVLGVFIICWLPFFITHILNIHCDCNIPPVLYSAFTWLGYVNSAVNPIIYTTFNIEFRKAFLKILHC
Beta-2 adrenergic receptor (Homo sapiens), sequence (P07550 whole entry, looked up): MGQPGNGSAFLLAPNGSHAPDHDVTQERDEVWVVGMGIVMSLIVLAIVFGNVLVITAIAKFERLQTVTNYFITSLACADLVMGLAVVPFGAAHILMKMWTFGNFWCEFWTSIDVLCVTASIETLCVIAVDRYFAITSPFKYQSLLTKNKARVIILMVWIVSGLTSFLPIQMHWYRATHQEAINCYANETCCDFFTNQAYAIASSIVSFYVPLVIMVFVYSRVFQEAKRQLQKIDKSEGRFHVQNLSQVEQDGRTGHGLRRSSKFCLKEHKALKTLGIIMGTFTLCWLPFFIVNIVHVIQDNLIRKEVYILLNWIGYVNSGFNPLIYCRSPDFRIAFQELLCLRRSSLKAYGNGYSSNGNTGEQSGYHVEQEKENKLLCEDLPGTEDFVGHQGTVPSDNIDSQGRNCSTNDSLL
KiSS-1 receptor (Homo sapiens), sequence (Q969F8 whole entry, looked up): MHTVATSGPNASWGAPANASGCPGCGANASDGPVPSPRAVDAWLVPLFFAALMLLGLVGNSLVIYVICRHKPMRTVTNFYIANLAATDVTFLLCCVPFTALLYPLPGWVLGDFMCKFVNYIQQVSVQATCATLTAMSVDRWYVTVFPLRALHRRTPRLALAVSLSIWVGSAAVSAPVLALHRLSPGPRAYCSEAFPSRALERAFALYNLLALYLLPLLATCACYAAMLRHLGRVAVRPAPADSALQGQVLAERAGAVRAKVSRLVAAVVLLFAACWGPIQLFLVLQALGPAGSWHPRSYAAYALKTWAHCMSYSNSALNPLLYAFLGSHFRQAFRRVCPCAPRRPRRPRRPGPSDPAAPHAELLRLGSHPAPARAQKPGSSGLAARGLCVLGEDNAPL
5-hydroxytryptamine receptor 2A (Homo sapiens), sequence (P28223 whole entry, looked up): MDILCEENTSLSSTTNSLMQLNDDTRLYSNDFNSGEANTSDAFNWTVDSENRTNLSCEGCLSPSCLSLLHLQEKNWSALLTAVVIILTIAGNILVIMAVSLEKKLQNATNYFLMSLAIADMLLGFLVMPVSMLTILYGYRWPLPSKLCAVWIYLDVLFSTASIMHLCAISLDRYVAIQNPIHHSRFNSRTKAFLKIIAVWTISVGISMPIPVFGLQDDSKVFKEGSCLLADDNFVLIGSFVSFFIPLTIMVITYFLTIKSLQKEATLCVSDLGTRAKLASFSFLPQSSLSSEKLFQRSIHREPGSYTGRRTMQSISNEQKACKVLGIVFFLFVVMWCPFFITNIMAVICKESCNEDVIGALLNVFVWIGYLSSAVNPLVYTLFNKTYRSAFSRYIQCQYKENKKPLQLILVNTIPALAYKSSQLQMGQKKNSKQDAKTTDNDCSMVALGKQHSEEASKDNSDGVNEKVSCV
Gonadotropin-releasing hormone receptor (Homo sapiens), sequence (P30968 whole entry, looked up): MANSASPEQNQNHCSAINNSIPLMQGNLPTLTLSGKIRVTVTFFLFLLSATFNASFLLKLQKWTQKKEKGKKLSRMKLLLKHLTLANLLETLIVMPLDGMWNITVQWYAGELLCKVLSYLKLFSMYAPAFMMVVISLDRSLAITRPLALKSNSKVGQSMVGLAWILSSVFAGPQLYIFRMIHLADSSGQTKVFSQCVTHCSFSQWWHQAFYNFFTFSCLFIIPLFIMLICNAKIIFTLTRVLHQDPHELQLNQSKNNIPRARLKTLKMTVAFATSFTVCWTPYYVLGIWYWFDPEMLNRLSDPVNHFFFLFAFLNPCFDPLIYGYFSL
Muscarinic acetylcholine receptor M1 (Homo sapiens), sequence (P11229 whole entry, looked up): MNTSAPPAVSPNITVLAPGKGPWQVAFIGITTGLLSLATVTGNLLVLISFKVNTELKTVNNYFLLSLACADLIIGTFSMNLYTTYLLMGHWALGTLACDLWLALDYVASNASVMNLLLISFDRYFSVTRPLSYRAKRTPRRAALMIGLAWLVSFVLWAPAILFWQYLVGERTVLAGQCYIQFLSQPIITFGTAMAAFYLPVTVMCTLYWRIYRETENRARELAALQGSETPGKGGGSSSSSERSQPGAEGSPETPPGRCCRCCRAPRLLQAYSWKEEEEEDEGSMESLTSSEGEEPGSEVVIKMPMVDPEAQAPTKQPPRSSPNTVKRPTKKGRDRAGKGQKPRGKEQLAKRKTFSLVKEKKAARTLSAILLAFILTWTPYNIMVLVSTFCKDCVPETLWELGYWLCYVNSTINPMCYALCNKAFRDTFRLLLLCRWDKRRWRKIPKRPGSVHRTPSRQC

Consider `CC(=O)NCCCCCC(=O)O`, for which the Potency entry in experiment [1], in experiment [2], in experiment [5], in experiment [6], in experiment [7] and in [8] was “inactive” each time. For the same compound, the Potency entry in [9], in experiment [10], in experiment [11], in experiment [12], in [13] and in [14] was “inactive” in each case. Besides, the Potency result in experiment [15], in experiment [16], in [17], in experiment [18] and in experiment [19] was “inactive” each time. Further, the outcome in experiment [3] and in experiment [4] was inactive.
For `CCCCCCCCCC#N`, the Potency in experiment [1] is 68.2 µM (active); in experiment [7], 11.4 µM (active). Further, the Potency entry in experiment [2], in experiment [5], in experiment [6], in [20], in experiment [9] and in experiment [10] was “inactive” in each case. Also, the Potency entry in [11], in experiment [12], in experiment [14], in [15], in [16] and in experiment [18] was “inactive” throughout. Besides, in experiment [19], the Potency result is “inactive”. Besides, the outcome in experiment [3] and in experiment [4] was inactive.
As to `CCC(C)COC(=O)CC(C)C` (stereo not given), the Potency result in experiment [1], in experiment [2], in experiment [6], in experiment [7], in experiment [8] and in experiment [20] was “inactive” each time. In addition, the Potency result in experiment [10], in experiment [11], in experiment [12], in experiment [13], in experiment [16] and in experiment [18] was “inactive” each time. Besides, in [19], the Potency result was “inactive”. Also, the outcome in experiment [3] and in [4] was inactive.
With `CCCCCCCC/C=C\CCCCCCCCCCCC(=O)O`, the Potency result in experiment [1], in [2], in [5], in [6], in [7] and in [8] was “inactive” throughout. The Potency result in experiment [9], in experiment [10], in [11], in [12], in [13] and in experiment [14] was “inactive” each time. For the same compound, the Potency result in experiment [15], in [16], in experiment [18] and in experiment [19] was “inactive” in each case. Also, the outcome in experiment [3] and in [4] was inactive.
On to `C[C@@]12C(=O)OC(=O)[C@]1(C)C1CCC2O1`, for which the Potency result in experiment [1], in [2], in experiment [5], in experiment [6], in experiment [7] and in [16] was “inactive” each time. Moreover, the Potency result in experiment [17], in experiment [18] and in [19] was “inactive” each time. The outcome in experiment [3] and in experiment [4] was inactive.
With `O=Cc1cccc(Br)c1`, the Potency entry in experiment [1], in [2], in experiment [5], in [6], in experiment [8] and in experiment [20] was “inactive” throughout. For the same compound, the Potency result in experiment [10], in experiment [11], in experiment [12], in [13], in experiment [14] and in [15] was “inactive” in each case. The Potency result in experiment [17], in [18] and in [19] was “inactive” throughout. Besides, the result in [3] and in experiment [4] was inactive.
On to `CC1=CP(=O)(c2ccccc2)CC1` (stereo not given), for which the Potency entry in experiment [1], in experiment [2], in experiment [6], in experiment [8], in [20] and in [9] was “inactive” each time. Also, the Potency entry in [10], in experiment [11], in [12], in experiment [13], in experiment [14] and in experiment [17] was “inactive” each time. Moreover, the Potency entry in [18] and in experiment [19] was “inactive” throughout. Also, the result in experiment [3] and in [4] was inactive.
Turning to `CCCCCCCCCCCCCCN(CCO)CCO`, the Potency entry in [1], in experiment [2], in experiment [6], in [8], in experiment [20] and in experiment [10] was “inactive” in each case. In addition, the Potency entry in experiment [16], in [18] and in [19] was “inactive” throughout. In addition, the outcome in experiment [3] and in experiment [4] was inactive. For the same compound, the Potency in experiment [11] is 21.9 µM (active).
